Test results published in PubChem BioAssay AID1347426 (Functional Genomics Laboratory (NCATS/FGL), 2020).
Out of some 31,000 sequences screened, about 1,400 (4.5%) were called active. This excerpt belongs to a sample that is enriched for actives. Values without a mark were called inactive.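 Rule for the calls: active = median seed-adjusted z-score above 1 or below -1; inactive = the rest.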

Assay: Novel Modifiers of Survival Motor Neuron (SMN) Protein: Gene Identification via Genome-wide siRNA Screen;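 note: luminescence tracks full-length SMN protein made from the SMN2 reporter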
Conditions: HEK293T SMN2-luciferase reporter, siRNA knockdown, 72 h; actives lie on both sides
Summary of the method: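 Luciferase signal, proportional to full-length SMN made from an SMN2 cDNA reporter in stable HEK293T cells, was read 72 h after siRNA reverse transfection. Values were expressed as MAD scores after non-targeting-control normalization and log10 conversion; seed analysis flagged off-targets.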
In the case of CAAAGAGAUUUGUACAGAUTT against ZNF140, the median seed-adjusted z-score is reported as 0.587.
For AGCCUAUGAUUUUCCUGAATT against PTF1A, the median seed-adjusted z-score was 0.482.
With GCUAUUUGCUGGCUACAAATT against POLR2J3 the median seed-adjusted z-score was -5.42 (active).
UGCUGUUCGUGGAUUUCAATT against CDX4 gave a median seed-adjusted z-score of 0.181.
In the case of GUGUGGACUUGGAACAAUATT against THUMPD2, the median seed-adjusted z-score is reported as -0.129.
UGAGUAUGCCUACCUCAAATT against HNF4A gave a median seed-adjusted z-score of -0.0274.
Sequence CAUUCACUGAGGCGACAGATT against ABCA9 has a median seed-adjusted z-score of -0.139.
Sequence CAGCAAUUCGUGGAGCUCATT against STX4 has a median seed-adjusted z-score of 0.759.
With GCAUAAGAGGGAAUUCACATT against TAGLN the median seed-adjusted z-score was 0.0485.
Sequence CAGACUUGCUUAAUAGUAATT against ZFP1 has a median seed-adjusted z-score of 0.0391.
With GGGUAUUCUGGGCAUGAAATT against NANS the median seed-adjusted z-score was -1.54 (active).
In the case of CCAUCUCUUUGGUAGUACUTT against TBC1D23, the median seed-adjusted z-score is reported as 0.0932.
With GACUCUGAAUGCUUGCUGUTT against MMS19 the median seed-adjusted z-score was 0.0142.
In the case of GGCCUAAGCUAAAUCGAGATT against SKP2, the median seed-adjusted z-score is reported as -0.126.
Sequence GUCUGUCAAUGUACCUUCUTT against 3-Mar has a median seed-adjusted z-score of 0.069.
CUACAAAUCCCUUACCAAUTT against TRDMT1 gave a median seed-adjusted z-score of 0.
CAUUGGAAAGUGCGAGUUATT against HUWE1 showed a median seed-adjusted z-score of 0.734.
With GAACAGAUGUUUGAGACUUTT against GUCA1A the median seed-adjusted z-score was 0.101.
With CUAUAACUGUUCGUGCUUATT against USP47 the median seed-adjusted z-score was 0.3.
With GGAACGAGGCAGAUAUGGATT against NMNAT2 the median seed-adjusted z-score was -1.58 (active).
GAUUGCAGCCAAUCCCUUUTT against TBX6 showed a median seed-adjusted z-score of 0.144.
CAGGCAUCAUAUUUUGAAATT against NUDT3 gave a median seed-adjusted z-score of 0.674.
Work on GGCAGGAGGUUUAAGAAGUTT against PPP3R2 yielded a median seed-adjusted z-score of -0.143.
GUAUGGUCGGUUUACAAUATT against YES1 gave a median seed-adjusted z-score of -0.508.
GGACUACUAUGCCACUGCUTT against SSTR4 showed a median seed-adjusted z-score of -0.00217.
For GCUCAGAAGCAGUAAUGCATT against PQBP1, the median seed-adjusted z-score was -1.12 (active).
With GGAUCGGAUAAAUAACAGUTT against HEY2 the median seed-adjusted z-score was -0.0831.
For GGGUGGAGGUGUACUAUGATT against LOXL2, the median seed-adjusted z-score was 0.177.
Sequence AGAUCAUUGCUUUCAGUGATT against PRDX1 has a median seed-adjusted z-score of 0.288.
GAAAACCGCAGAUAAAGUATT against NFRKB showed a median seed-adjusted z-score of 0.787.
With AGGCUGCGUUUGGACCAGATT against PAPLN the median seed-adjusted z-score was -0.186.
AGGGAGGUGUUUAACGGCATT against HMOX1 gave a median seed-adjusted z-score of 0.45.
For GCGCGCUACUUUGGGAUAATT against POLR2E, the median seed-adjusted z-score was -1.25 (active).
For CUACUAUCCUGGUUCUGGATT against PROS1, the median seed-adjusted z-score was 0.436.
Work on GCAUCUUUUGGAGAUCGAATT against TC2N yielded a median seed-adjusted z-score of 0.461.
Sequence GGAGGUCUCCUACAUCAAATT against ZAN has a median seed-adjusted z-score of 0.736.
GAAUGCUCCUUUACCAGAATT against GRB10 showed a median seed-adjusted z-score of -0.0341.
Sequence GCCUUCUCCUCUCAUAACATT against ZNF683 has a median seed-adjusted z-score of -0.452.
For GAAUUGGAGAGGCAACAAATT against LMO7, the median seed-adjusted z-score was 0.417.
In the case of CGUUGUUUUUGAGCACGUUTT against LMBR1, the median seed-adjusted z-score is reported as 0.236.
With GAAAGACACUGGGACUCGATT against SNRNP35 the median seed-adjusted z-score was 0.172.
Work on GCAGAACAACGAGCACAGATT against CTSW yielded a median seed-adjusted z-score of -0.342.
For CAUUCAAAUUUACCCUGUATT against POLR2H, the median seed-adjusted z-score was -2.74 (active).
In the case of GCAUCUAUGUCAACAAGAUTT against POLR2I, the median seed-adjusted z-score is reported as -3.27 (active).
For GCUUUCCGAUGAUGAGAGATT against LEO1, the median seed-adjusted z-score was 1.2 (active).
GAAUUAUGCUACUCGAGAATT against EIF3A gave a median seed-adjusted z-score of -0.689.
For CUACCCAACCUGUAGCUAATT against UBE2J1, the median seed-adjusted z-score was -1.2 (active).
For GCUUUUACAACAUUUCGAATT against SLC30A4, the median seed-adjusted z-score was 0.158.
GCAGCUGCCGGAAAUGUUATT against KRT81 gave a median seed-adjusted z-score of -0.0955.
In the case of CAAGAGCAGUUUAAUAGCATT against BAT3, the median seed-adjusted z-score is reported as 0.567.
Work on AGAGCAUUCACAAACUGAATT against RBM8A yielded a median seed-adjusted z-score of 0.
In the case of CAUGGACCCUGAUGACAUATT against UROD, the median seed-adjusted z-score is reported as 1.11 (active).
With GCAGACCACCUGAAUAUGATT against TRO the median seed-adjusted z-score was 2.04 (active).
Sequence CCUUAGGAAUGAAAUCGCUTT against SIPA1L1 has a median seed-adjusted z-score of 0.0925.
With GGAUUUGAGGGAAAACGCATT against FMO2 the median seed-adjusted z-score was -0.265.
With CUAUCACCGGAUUAACGAATT against ACOX1 the median seed-adjusted z-score was -0.897.
In the case of GAAUGGAAGAUUUCACCUUTT against SNAPC3, the median seed-adjusted z-score is reported as -1.72 (active).
GGAUUCUUGUUGGACUAAUTT against RHBDD1 showed a median seed-adjusted z-score of 0.00277.
For GCAUCACACUCACAUCCCATT against DNASE2, the median seed-adjusted z-score was -1.23 (active).
GAACAUUGUUUGUAAGGCUTT against SUOX showed a median seed-adjusted z-score of -0.0649.
Sequence GGAGUAGAUUUUAGCAUAATT against TNKS2 has a median seed-adjusted z-score of 0.0545.
GAUCCGUUCUGAUUAGUGATT against EZH1 showed a median seed-adjusted z-score of 0.268.
Sequence GAAUGACCUUGAACAAUGATT against ABTB2 has a median seed-adjusted z-score of 0.432.
In the case of CCAAGAAACUGCGAGACAATT against CNGA2, the median seed-adjusted z-score is reported as -0.0447.
For CCCUAGAUAUGGACGAUGATT against UTP3, the median seed-adjusted z-score was -1.08 (active).
For GGUUAAAAGUCGGUCCCAATT against SGCG, the median seed-adjusted z-score was 0.886.
With GGCCCUUCAUCGAUAGCUATT against APEX2 the median seed-adjusted z-score was -0.347.
For CCAUCAUCCCUAAGCGAAUTT against REXO1, the median seed-adjusted z-score was -0.748.
Work on GCUAAGAAGAGAUAAUGAATT against MLKL yielded a median seed-adjusted z-score of 0.
For GGAGGGUUUUCACGAUGAATT against AP2B1, the median seed-adjusted z-score was -0.214.
With AGAAGAUCAUAGGCAGCAATT against KLK8 the median seed-adjusted z-score was 0.736.
Sequence CCACGAACAAUAAUCCCAATT against KCNA3 has a median seed-adjusted z-score of 0.213.
CAGAUGUGGUGAUGCGUGATT against DMBX1 gave a median seed-adjusted z-score of -0.207.
For GUAUCACUCUUAGAAUCCATT against GP1BA, the median seed-adjusted z-score was 0.0803.
Sequence AAAGCGCAAUUGGUGGUAATT against DYNLT1 has a median seed-adjusted z-score of 0.764.
For GCAUGAUCGGGAGGGUUUATT against PPID, the median seed-adjusted z-score was -0.206.
In the case of GGUCUGUUCUUCUUACAGATT against PRKCB1, the median seed-adjusted z-score is reported as 0.0463.
GGCUUGAUAUUUGACAGAATT against BBOX1 showed a median seed-adjusted z-score of 0.152.
Work on GGAAUGAUCUGACUAACUUTT against PECI yielded a median seed-adjusted z-score of -0.0254.
With GGCUUUGCUUAAGUUCAAATT against LPCAT4 the median seed-adjusted z-score was 0.338.
In the case of UCACUGUGCUACAUCAUCATT against MYL7, the median seed-adjusted z-score is reported as -1.21 (active).
For CCAUUACAGAGGGAGUUCATT against NRBP1, the median seed-adjusted z-score was -1.13 (active).
In the case of GCUUCCCGAUUAACUGAAATT against MECP2, the median seed-adjusted z-score is reported as -0.332.
Sequence GCAUCACCAUUGCUUGGAATT against STAT5B has a median seed-adjusted z-score of 0.
With CUGCUAAACUUGAACCGAATT against TM9SF2 the median seed-adjusted z-score was 1.09 (active).
CGUGUCAAAUAUUGGAUUATT against KLB gave a median seed-adjusted z-score of 0.221.
Sequence CAUGUAAACUUGCUGUUUUTT against CKS1B has a median seed-adjusted z-score of 0.00314.
With GAGUCACAGUCGUUAUUCUTT against CNOT4 the median seed-adjusted z-score was -0.116.
GAGCAGAAAUUAUUCGUUATT against PGDS gave a median seed-adjusted z-score of 0.02.
With CAACCAACCUGCAUCUAGATT against TRIM33 the median seed-adjusted z-score was 0.316.
In the case of AGACCUCGAUUUCACAGUATT against PRMT8, the median seed-adjusted z-score is reported as 0.
With CGGCGUCUCUACUACGUCUTT against CLEC11A the median seed-adjusted z-score was -1.1 (active).
GUUAUCCUCUAAUUGAUAATT against B3GALNT1 gave a median seed-adjusted z-score of 0.128.
In the case of “GCUGGUUACUUAUCACCAATT against TPH1”, the median seed-adjusted z-score is reported as -0.055.
With UCUACGCAGUGGUCACCAATT against BLK the median seed-adjusted z-score was -0.274.
With GCUCCAACCUCGAAGUAGATT against ACVR2B the median seed-adjusted z-score was 0.824.
Work on CAUUGGACAGUAUUACAAATT against UBE2U yielded a median seed-adjusted z-score of -0.0545.
Sequence GGUCUGCACUCAUCACUAUTT against MGAT4A has a median seed-adjusted z-score of 0.134.
Sequence GAGUAAGUGAAAUAGAACATT against ZBTB26 has a median seed-adjusted z-score of 0.
In the case of GACCCAAAGCGGCAGCAAATT against KLRC2, the median seed-adjusted z-score is reported as -0.472.
CCCAGAAGAUUACCUUUGATT against NARG1L showed a median seed-adjusted z-score of 0.0121.
For GAAUGUAACUUCACAACCATT against ZHX2, the median seed-adjusted z-score was 0.0708.
In the case of GCAGAUCCCUUGUUUUCCUTT against APLN, the median seed-adjusted z-score is reported as 0.0181.
With CGGAUUUGUUGCUAAAUGATT against PCDHB8 the median seed-adjusted z-score was 1.15 (active).
In the case of GGAUGCUGCUGAGAACUAUTT against PIK3R3, the median seed-adjusted z-score is reported as -1.88 (active).
Sequence CCAAAGGAGUCAGCACUGUTT against PLXNA1 has a median seed-adjusted z-score of 0.
With GGAGACUUACUACCUAUAATT against PARD6B the median seed-adjusted z-score was 0.315.
For CAAACGGGCUCAUCAUAAUTT against MAX, the median seed-adjusted z-score was 0.0949.
